# Calls of active or inactive are those of the source.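 Rule for the calls, unless noted: active = viability at or below 30% in both replicate assays; inconclusive = viability at or below 30% in just one of the two assays; inactive = the rest.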
# Tests used:
# [1] = HUVEC growth inhibition – cell-based, human, primary screen (AID 575); details: HUVEC proliferation, CellTiter-Glo luminescence, 72 h; at 10 µM; stronger effect = lower value;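 note: 100% = median of untreated cell wells with 0.1% DMSO on each plate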
# [2] = reversal of MRP1-mediated doxorubicin resistance, pilot screen, H69AR cells, doxorubicin co-treatment (AID 601;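 active = viability loss from added drug above about 55%, and viability with drug at most 40%, in both replicates, limit read from the data, passing the limit was not always enough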); details: CellTiter-Glo, 72 h, at 10 µM; for differential viability (reversal): stronger effect = higher value
# [3] = 384-well plate pilot, post-Golgi transport modulator project, inhibition of yeast transport mutant growth (AID 636; in the data active = inhibition above about 31%); details: absorbance 615 nm, about 18 h, stronger effect = higher value
# [4] = growth suppression of yeast trafficking mutant, preliminary HTS, modulators of trafficking downstream of Golgi apparatus project, 1536-format plate, OD 615 nm (AID 637; in the data active = inhibition above about 30%); details: yeast transport mutant growth, absorbance 615 nm, 18 h; stronger effect = higher value
# [5] = H69AR cells + 2 uM doxorubicin, measured here: viability with 2 uM doxorubicin, stronger effect = lower value
# [6] = H69AR cells, compound alone cytotoxicity
Compound,viability [1],differential viability (reversal) ([2]; H69AR cells + 2 uM doxorubicin),"viability [2, 5] [%]","viability [2, 6] [%]",inhibition [3],inhibition [4]
CCCCCCCCNC(C)C(O)c1ccc(SC(C)C)cc1 (configuration not stated),2.21% (active),-0.28% (inactive),1.44,1.16,,
Nc1nc(Cl)nc2c1ncn2[C@@H]1O[C@H](CO)[C@@H](O)[C@H]1O,3.95% (active),-24.3% (inactive),74.6,50.3,-1.43% (inactive),1% (inactive)
CC(NCCC(c1ccccc1)c1ccccc1)c1ccccc1 (configuration not stated),2.03% (active),-0.87% (inactive),2.41,1.54,3.77% (inactive),-5.67% (inactive)
N#CC(C(=O)NCCc1ccccc1)c1nc2ccccc2nc1N1CCOCC1 (configuration not stated),82.7% (inactive),-3.4% (inactive),62.6,59.2,-0.53% (inactive),-5.71% (inactive)
CC(=O)Oc1cccc(/C=c2\sc3nc(-c4ccco4)nn3c2=O)c1,56.6% (inactive),-3.61% (inactive),55.8,52.2,-0.91% (inactive),1.27% (inactive)
CCNc1nc(NC(C)C)nc(N(C#N)CCOc2ccc(Cl)cc2Cl)n1,48.8% (inactive),20.4% (inactive),33.2,53.6,16.2% (inactive),-3.81% (inactive)
O=c1c2cn[nH]c2nc(SCc2ccc3c(c2)OCCO3)n1-c1ccccc1,74.4% (inactive),-22.2% (inactive),83.9,61.7,1.45% (inactive),-4.44% (inactive)
COC(=O)c1ccc(NC2(C#N)C(=O)Nc3ccccc32)cc1 (configuration not stated),69.2% (inactive),-16.1% (inactive),58.2,42.1,-5.33% (inactive),3.97% (inactive)
c1ccc(-n2ncc3c(NCc4cccs4)ncnc32)cc1,79% (inactive),-10.5% (inactive),52.3,41.8,-7.73% (inactive),2.22% (inactive)
O=c1c2ccccc2nc(-c2cccc(Cl)c2)n1O,84.6% (inactive),-14.1% (inactive),60.1,45.9,-3.68% (inactive),0.32% (inactive)
CN1CCCN(C(c2ccccc2)c2ccc(Cl)cc2)CC1 (configuration not stated),54.3% (inactive),-24.5% (inactive),69.4,44.8,,

# Reference: PubChem BioAssay
